MCF10A rereplic: A quantitative high throughput screen for small molecules that induce DNA re-replication in MCF 10a normal breast cells; Potency, µM (doses to about 46.1 µM), without a hit: at the top dose activity, positive = re-replication, actives largely listed as activators; MCF 10A DNA re-replication, Hoechst nuclear intensity, 48 h; AID 624296, 2012; hit rate 2.9% among 350,000; note: potency is the fitted concentration of half-maximal effect; % of control where 0% means no effect; nearly all actives have a fitted effect of over 50% in size
KB-V1 MDR tox: qHTS assay for MDR1-selective chemotherapeutics: Primary screen using the drug-selected MDR subline cells KB-V1; KB-V1 MDR cells viability, CellTiter-Glo, 72 h; Potency, µM (top dose mostly 46.1 µM), actives largely listed as cytotoxic; hit rate 3.4% among 400,000; AID 1347076, 2019; note: potency is the fitted concentration of half-maximal effect; % is set by controls: 0 for no effect and ±100 for the full control effect; nearly all actives have a fitted effect of over 60% in size
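Potencies derive from concentration-effect curves fitted to normalized luminescence (CellTiter-Glo) of KB-V1 cells treated for 72 h at 37 degrees C in phenol-red-free DMEM containing 10% FBS.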
KCNH2 3.1 inh: qHTS for Inhibitors of KCHN2 3.1: Mutant qHTS; U2OS KCNH2 3.1, thallium flux FluxOr; stronger effect = lower value; activity change, % (tested at about 1.8 µM); hit rate 0.95% among 340,000;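 active = maximum activity change below -70%; inconclusive = maximum activity change from -70% to -50%; inactive = maximum activity change above -50%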;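 note: thallium influx rate constant from kinetic fluorescence after stimulation buffer; % is set by controls: 0 for no effect and ±100 for the full control effect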
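FluxOr-based Tl+ influx in U2OS cells transduced with KCNH2 3.1 virus; rate constants normalized to DMSO controls.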
KCNH2 WT inh: qHTS for Inhibitors of KCHN2 3.1: Wildtype qHTS; Voltage-gated inwardly rectifying potassium channel KCNH2 (Homo sapiens), Q12809; U2OS, BacMam KCNH2, thallium flux FluxOr; stronger effect = lower value; activity change, % at 1.84 µM; hit rate 0.37% among 340,000;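 active = maximum activity change below -70%; inconclusive = maximum activity change between -70% and -50%; inactive = maximum activity change above -50%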; note: % is set by controls: 0 for no effect and ±100 for the full control effect
Target sequence (Q12809 whole entry, looked up): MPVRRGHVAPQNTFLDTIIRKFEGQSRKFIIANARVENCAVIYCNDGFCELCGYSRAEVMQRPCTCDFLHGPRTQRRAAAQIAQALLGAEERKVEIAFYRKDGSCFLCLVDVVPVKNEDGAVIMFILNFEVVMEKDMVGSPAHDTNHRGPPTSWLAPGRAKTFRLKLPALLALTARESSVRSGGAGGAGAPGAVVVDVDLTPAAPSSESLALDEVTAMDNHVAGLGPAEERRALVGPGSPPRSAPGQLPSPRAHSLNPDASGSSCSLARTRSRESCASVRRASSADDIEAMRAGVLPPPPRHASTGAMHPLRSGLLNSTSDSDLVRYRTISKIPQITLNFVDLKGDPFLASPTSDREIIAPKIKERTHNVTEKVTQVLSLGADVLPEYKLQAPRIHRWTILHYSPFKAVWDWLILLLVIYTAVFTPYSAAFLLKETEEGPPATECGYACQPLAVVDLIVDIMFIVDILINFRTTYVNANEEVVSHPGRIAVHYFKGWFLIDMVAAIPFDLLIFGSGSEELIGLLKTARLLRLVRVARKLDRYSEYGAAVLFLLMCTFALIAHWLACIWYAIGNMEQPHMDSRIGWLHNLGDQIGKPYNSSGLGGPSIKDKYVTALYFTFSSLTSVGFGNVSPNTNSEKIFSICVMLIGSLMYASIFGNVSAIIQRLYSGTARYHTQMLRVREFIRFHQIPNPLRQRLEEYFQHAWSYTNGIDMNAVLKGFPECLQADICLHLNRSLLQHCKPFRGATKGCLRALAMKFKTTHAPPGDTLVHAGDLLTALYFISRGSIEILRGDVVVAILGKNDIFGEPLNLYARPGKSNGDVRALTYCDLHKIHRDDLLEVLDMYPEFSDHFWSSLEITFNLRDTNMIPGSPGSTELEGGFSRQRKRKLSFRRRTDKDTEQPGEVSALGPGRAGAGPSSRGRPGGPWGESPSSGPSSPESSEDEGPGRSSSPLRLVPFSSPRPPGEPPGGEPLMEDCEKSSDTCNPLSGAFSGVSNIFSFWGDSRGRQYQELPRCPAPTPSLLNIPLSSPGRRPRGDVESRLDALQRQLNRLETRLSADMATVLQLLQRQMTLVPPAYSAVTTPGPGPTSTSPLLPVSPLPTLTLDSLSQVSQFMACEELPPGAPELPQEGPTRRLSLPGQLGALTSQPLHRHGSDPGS
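U2OS cells were transduced with wild-type KCNH2 virus (2.03 x 10^8 / mL) for 4 h at room temperature, then cultured overnight at 37 C. Thallium flux was read with FluxOr dye. Rate constants were normalized to DMSO controls.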
SW480 rerep: A quantitative high throughput screen for small molecules that induce DNA re-replication in SW480 colon adenocarcinoma cells; hit rate 1.8% among 340,000; AID 624297, 2012; SW480 DNA re-replication, Hoechst DNA content imaging, 48 h; Potency, µM (titrated, usually from 46.1 µM), for inactives: at the highest dose re-replication activation, hits mostly activators; note: potency is the fitted concentration of half-maximal effect; % of control where 0% means no effect; nearly all actives have a fitted effect of over 55% in size
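Per well, 250 cells were exposed to pinned compound for 48 hr. Nuclear DNA was visualised with Hoechst (40 min, 37 C) and total object intensity recorded by fluorescence scanning.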
KB-3-1 cytotox: qHTS assay for MDR1-selective chemotherapeutics: Primary screen using the parental adenocarcinoma cell KB-3-1; KB-3-1 viability, CellTiter-Glo ATP luminescence, 72 h; Potency, µM (doses to about 46.1 µM), most hits filed as cytotoxic; hit rate 1.4% among 400,000; AID 1347075, 2019; note: potency is the fitted concentration of half-maximal effect; % is set by controls: 0 for no effect and ±100 for the full control effect; nearly all actives have a fitted effect of over 60% in size
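Parental KB-3-1 adenocarcinoma cells in phenol-red-free DMEM with 10% FBS were pin-treated with compounds at several concentrations, incubated 72 h at 37 °C, and viability read by CellTiter-Glo luminescence; concentration-effect curves were fitted after normalization.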
* hit, by the source's call; i = inactive; u = inconclusive; x = not tested or not shown; [ ] = another dose, or the depositor's remark. A selection: hits, their analogues and other compounds. The true share with any hit is near 7.6%. Unless noted, calls come from the whole dose curve; as a rule, active = well fitted curve in the direction sought with a large enough effect; inconclusive = small, poorly fitted or top-dose-only effect, or another doubt; inactive = no such curve, though single readings can be large; an effect the other way counts as inactive or inconclusive.

SMILES	MCF10A rereplic	KB-V1 MDR tox	KCNH2 3.1 inh	KCNH2 WT inh	SW480 rerep	KB-3-1 cytotox
COC(=O)Cc1ccc(N(Cc2ccccc2F)S(=O)(=O)c2ccc(Cl)cc2)cc1	0%	i	-8	-2	-37%	i
CCOc1ccc(NC(=O)c2nnn(-c3ccc(F)c(Cl)c3)c2C)cc1	x	i	x	x	x	i
N#C/C(=C\c1ccc(Br)s1)C(=O)N1CCN(c2ccccc2)CC1	u	18µM*	1	2	0%	i
COc1ccccc1NC(=O)Cn1c(=O)n(CCC(=O)NCC2CCCO2)c(=O)c2cc(OC)c(OC)cc21 (stereo not given)	x	i	x	x	x	i
O=C(COc1ccc(Cl)cc1Br)NCC(c1ccco1)N1CCCC1 (stereo not given)	11%	5.8µM*	-6	5	-4%	i
CCCCCCCCC(=O)N/N=C/c1ccccn1	4%	i	-18	-7	-8%	i
O=c1oc2ccccc2c(Nc2cccc(O)c2)c1[N+](=O)[O-]	18µM*	i	-6	-20	-4%	i
CCn1ncc(Br)c1C(=O)Nc1ccccc1C(=O)OC	3%	u	2	-1	2%	21µM*
O=C(Cc1cccc(NC(=O)C2CCCN(C(=O)CCc3ccccc3)C2)c1)Nc1cccc(C(=O)N2CCCCC2)c1 (stereo not given)	-13%	i	-5	-1	3%	i
O=C(CN1CCN(c2nc(-c3ccc(F)cc3)cs2)CC1)Nc1ccc2c(c1)OCO2	u	u	-124*	-1	13%	i
CC(C)c1ccc(NC(=S)NC2CCN(Cc3ccccc3)CC2)cc1	28%	21µM*	-42	5	u	u
CNC(=O)CC1C(=O)N(c2ccc(Cl)cc2)C(=S)N1NC(=O)c1cccc(F)c1 (stereo not given)	3%	i	11	-6	-17%	i
CCC(C)(C)n1nnnc1CN1CCN(c2nc3cc(OC)ccc3cc2C#N)CC1	u	i	-9	0	11%	u
CC1=NNC(=O)/C1=C\c1cn(-c2ccccc2)nc1-c1ccc(F)cc1	4.6µM*	u	-1	11	u	i
CC(=O)N1CCC2(CC1)CC(=O)c1cc(OCC(=O)N3CCOCC3)ccc1O2	7%	i	8	1	21µM*	i
C=CC[N+]1([C@H]2C[C@H]3[C@@H]4CC[C@H]5C[C@H](O)[C@@H](N6CCOCC6)C[C@]5(C)[C@H]4CC[C@]3(C)[C@H]2OC(C)=O)CCCC1	3%	x	x	x	1%	x
O=C(Nc1ccccc1F)c1ccc(CN2CCc3ccccc3C2)cc1	u	21µM*	2	8	u	9.2µM*
COc1ccc(OC)c(C2=Nn3c(nnc3-c3cc(OC)c(OC)c(OC)c3)SC2)c1	-1%	1.3µM*	-11	12	23%	i
CC(C)CN(C(=O)CCNC(=O)c1ccc(Cl)cc1)C1CCS(=O)(=O)C1 (stereo not given)	-1%	i	1	3	-8%	i
CCOc1ccccc1NC(=O)Cn1cnc2sc(C)c(S(=O)(=O)N3CCC(C)CC3)c2c1=O	x	i	x	x	x	i
CC(C)NCC(=O)Nc1c2c(nc3ccccc13)CCC2	-1%	i	-13	2	-4%	i
O=C(NCN1CCOCC1)c1cnccn1	-2%	i	5	-7	0%	i
CCC(C)c1ccc(S(=O)(=O)N2CCN(C(C)C(=O)NC3CCCC3)CC2)cc1 (stereo not given)	17%	5.8µM*	-13	-10	-1%	i
COc1cccc(NC(=O)c2c(C(=O)Nc3ccccc3)sc3nc(C)cc(=O)n23)c1	x	i	x	x	x	i
COc1ccc(CCNC(=O)COc2ccc(S(=O)(=O)NC3CCCCC3)cc2Cl)cc1OC	0%	10µM*	17	3	15%	u
SMILES	MCF10A rereplic	KB-V1 MDR tox	KCNH2 3.1 inh	KCNH2 WT inh	SW480 rerep	KB-3-1 cytotox
COc1ccc(OC)c(-c2nc(C(=O)NC3CCN(Cc4ccccc4)CC3)cc3c2[nH]c2ccccc23)c1	u	i	-97*	u	9%	i
CN(Cc1nc2ccccc2c(=O)[nH]1)C(=O)c1cccc(S(=O)(=O)N2CCc3ccccc32)c1	u	16µM*	-3	-3	3%	i
Cc1cccc2c(=O)n3c(cc12)-c1[nH]c2ccccc2c1CC3	21µM*	i	8	8	u	i
O=C(c1cccs1)c1no[n+]([O-])c1C(=O)c1cccs1	12µM*	u	4	-1	13µM*	u
Clc1ccc(CSc2ncn(-c3ccccc3)n2)cc1	6%	21µM*	11	-2	-14%	i
Fc1ccc(Br)cc1C1C=C(c2ccc(Br)s2)Nc2ncnn21 (stereo not given)	u	u	-3	-4	0.58µM*	u
CN1/C(=C\C=[N+](C)c2ccccc2)C(C)(C)c2ccccc21	16%	i	-11	2	-3%	3.3µM*
CC(C)Cn1c(-c2csc3c2CCCC3)n[nH]c1=S	9%	21µM*	7	3	-8%	i
O=C(CCN1CCCCCC1)c1ccccc1	-2%	i	-9	5	-2%	i
CC1=C(C(=O)N2CCOCC2)CC(CC(=O)NC2CC2)C(=O)N1CCC1=CCCCC1 (stereo not given)	x	i	x	x	x	i
O=S(=O)(CCN1CCOCC1)c1ccc(Cl)cc1	-3%	i	4	2	2%	i
Cc1ccc(-c2csc3ncnc(N4CCN(C(=O)c5ccco5)CC4)c23)cc1	22%	21µM*	-15	-4	6%	i
CCOC(=O)Cn1nnnc1C(CC)N(Cc1cccs1)Cc1cc2cc(C)ccc2[nH]c1=O (stereo not given)	15%	u	21	-2	2%	i
CCN1C(=O)c2ccccc2S(=O)c2ccc(C(=O)NCc3ccccc3OC)cc21 (stereo not given)	x	i	x	x	x	i
Cc1ccc(C(=O)NNc2ncnc3c2cnn3C)cc1	-1%	i	-6	7	-52%	i
CCN1C=C(Cc2ccc(F)cc2)C2=C(C1)C(c1ccc(F)cc1)C(C#N)=C(N)O2 (stereo not given)	u	16µM*	-13	2	u	u
Cc1ccc(CC(=O)N2CCN(c3ccc([N+](=O)[O-])cc3)CC2)cc1	11%	u	-18	5	-5%	i
Cc1ccc(C(=O)NC(=S)NNC(=O)c2ccccc2O)cc1	u	i	5	-14	-2%	i
CC(=O)c1cc2ccccc2c2ccccc12	x	i	x	x	x	i
CCCCCCCCN1C(=O)[C@H](CC(=O)NCCCCc2ccccc2)C[C@@]2(C(=O)OC)CCCCC=C12	x	u	x	x	x	i

Compound activity as filed in PubChem.
